Source: PubChem BioAssay AID1159580 (chemical genetic matrix, 2015)
About 2,000 (36%) of roughly 5,500 compounds were called active. About 18% were inconclusive and are not listed. This is one part of the list. Values without a mark were called inactive. Rule as the data show it: active = normalized growth mostly below about 0.91 (no sharp cut-off); inconclusive = no clear call, values can overlap the other calls; inactive = mostly above about 0.92.

Test: chemical genetic growth profiling, strain panel (AID 1159580);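 also: tested at 20 µM; growth read once vehicle control cultures reached saturation at 30 °C; 1 = growth at the plate median or of vehicle wells; lower values mean less growth of the strain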
Conditions: S. cerevisiae deletion strains, growth OD

O=C(OC1Cc2c(O)cc(O)cc2OC1c1cc(=O)c(O)c2c(O)c(O)cc(C3Oc4cc(O)cc(O)c4CC3O)c2c1)c1cc(O)c(O)c(O)c1 (stereo unspecified)
normalized growth (locus YAL013W, strain DEP1, active compounds read low): 0.132 (active)
normalized growth (locus YAL021C, strain ccr4, active compounds read low): 0.794 (active)
normalized growth (locus YAL026C, strain drs2, active compounds read low): 0.856 (active)
normalized growth (locus YAL030W, strain snc1, active compounds read low): 0.971
normalized growth (locus YBL061C, strain skt5, active compounds read low): 0.932
normalized growth (locus YBR009C, strain hhf1, active compounds read low): 0.901 (active)
normalized growth (locus YBR021W, strain FUR4, active compounds read low): 1.05
normalized growth (locus YBR023C, strain chs3, active compounds read low): 0.87 (active)
normalized growth (locus YBR171W, strain sec66, active compounds read low): 0.972
normalized growth (locus YBR229C, strain ROT2, active compounds read low): 0.766 (active)
normalized growth (locus YBR231C, strain swc5, active compounds read low): 0.819 (active)
normalized growth (locus YBR279W, strain paf1, active compounds read low): 0.942
normalized growth (locus YCL011C, strain gbp2, active compounds read low): 0.948
normalized growth (locus YCL016C, strain dcc1, active compounds read low): 0.976
normalized growth (locus YCL029C, strain bik1, active compounds read low): 0.816 (active)
normalized growth (locus YCL061C, strain MRC1, active compounds read low): 0.942
normalized growth (locus YCL069W, strain vba3, active compounds read low): 0.986
normalized growth (locus YCR088W, strain abp1, active compounds read low): 1
normalized growth (locus YDL005C, strain med2, active compounds read low): 0.996
normalized growth (locus YDL035C, strain GPR1, active compounds read low): 0.158 (active)
normalized growth (locus YDL040C, strain nat1, active compounds read low): 1
normalized growth (locus YDL074C, strain BRE1, active compounds read low): 0.286 (active)
normalized growth (locus YDL101C, strain DUN1, active compounds read low): 0.194 (active)
normalized growth (locus YDL185W, strain tfp1, active compounds read low): 0.92
normalized growth (locus YDL192W, strain arf1, active compounds read low): 0.747 (active)
normalized growth (locus YDR001C, strain nth1, active compounds read low): 0.992
normalized growth (locus YDR069C, strain doa4, active compounds read low): 0.71 (active)
normalized growth (locus YDR101C, strain arx1, active compounds read low): 0.91 (active)
normalized growth (locus YDR137W, strain rgp1, active compounds read low): 0.844 (active)
normalized growth (locus YDR150W, strain NUM1, active compounds read low): 0.651 (active)
normalized growth (locus YDR159W, strain sac3, active compounds read low): 1.06
normalized growth (locus YDR162C, strain NBP2, active compounds read low): 0.0937 (active)
normalized growth (locus YDR195W, strain ref2): 1.03
normalized growth (locus YDR297W, strain sur2, active compounds read low): 0.966
normalized growth (locus YDR318W, strain mcm21, active compounds read low): 0.828 (active)
normalized growth (locus YDR334W, strain swr1, active compounds read low): 0.873 (active)
normalized growth (locus YDR335W, strain msn5, active compounds read low): 0.938
normalized growth (locus YDR388W, active compounds read low): 0.888 (active)
normalized growth (locus YDR392W, strain spt3, active compounds read low): 0.939
normalized growth (locus YDR502C, strain sam2, active compounds read low): 0.645 (active)
normalized growth (locus YEL003W, strain gim4, active compounds read low): 0.946
normalized growth (locus YEL037C, strain rad23, active compounds read low): 0.946
normalized growth (locus YEL061C, strain CIN8 (second series), active compounds read low): 0.992
normalized growth (locus YEL061C, strain CIN8, active compounds read low): 0.417 (active)
normalized growth (locus YER015W, strain faa2, active compounds read low): 0.93
normalized growth (locus YER016W, strain bim1, active compounds read low): 0.968
normalized growth (locus YER110C, active compounds read low): 1.01
normalized growth (locus YER111C, strain swi4, active compounds read low): 0.885 (active)
normalized growth (locus YER155C, strain BEM2 (second series), active compounds read low): 0.927
normalized growth (locus YER155C, strain BEM2, active compounds read low): 0.982
normalized growth (locus YER167W, strain BCK2, active compounds read low): 0.585 (active)
normalized growth (locus YFR010W, strain ubp6, active compounds read low): 0.862 (active)
normalized growth (locus YGL078C, strain dbp3, active compounds read low): 1
normalized growth (locus YGL086W, strain mad1, active compounds read low): 0.795 (active)
normalized growth (locus YGL167C, strain pmr1, active compounds read low): 0.969
normalized growth (locus YGL173C, strain kem1, active compounds read low): 0.81 (active)
normalized growth (locus YGL227W, strain vid30, active compounds read low): 1
normalized growth (locus YGL240W, strain doc1, active compounds read low): 1
normalized growth (locus YGL248W, strain PDE1, active compounds read low): 0.345 (active)
normalized growth (locus YGL253W, strain hxk2, active compounds read low): 0.887 (active)
normalized growth (locus YGR078C, strain PAC10, active compounds read low): 0.704 (active)
normalized growth (locus YGR135W, strain pre9, active compounds read low): 0.67 (active)
normalized growth (locus YGR229C, strain SMI1, active compounds read low): 0.0876 (active)
normalized growth (locus YGR252W, strain gcn5, active compounds read low): 0.56 (active)
normalized growth (locus YHR013C, strain ard1, active compounds read low): 0.805 (active)
normalized growth (locus YHR027C, strain rpn1, active compounds read low): 0.812 (active)
normalized growth (locus YHR030C, strain SLT2, active compounds read low): 0.59 (active)
normalized growth (locus YHR079C, strain IRE1 (second series), active compounds read low): 0.864 (active)
normalized growth (locus YHR094C, strain hxt1, active compounds read low): 0.982
normalized growth (locus YHR129C, strain ARP1, active compounds read low): 0.536 (active)
normalized growth (locus YHR142W, strain chs7, active compounds read low): 0.841 (active)
normalized growth (locus YHR200W, strain rpn10, active compounds read low): 0.794 (active)
normalized growth (locus YIL066C, strain RNR3, active compounds read low): 0.0947 (active)
normalized growth (locus YIL073C, strain SPO22, active compounds read low): 0.159 (active)
normalized growth (locus YIL125W, strain kgd1, active compounds read low): 0.995
normalized growth (locus YIR030C, strain dcg1, active compounds read low): 0.956
normalized growth (locus YJL092W, strain hpr5, active compounds read low): 0.992
normalized growth (locus YJL095W, strain BCK1 (second series), active compounds read low): 0.96
normalized growth (locus YJL095W, strain BCK1, active compounds read low): 0.154 (active)
normalized growth (locus YJL115W, strain asf1, active compounds read low): 0.986
normalized growth (locus YJL129C, strain trk1, active compounds read low): 1.04
normalized growth (locus YJL134W, strain LCB3, active compounds read low): 0.732 (active)
normalized growth (locus YJL154C, strain vps35, active compounds read low): 1
normalized growth (locus YJL164C, strain tpk1, active compounds read low): 0.868 (active)
normalized growth (locus YJL166W, strain qcr8, active compounds read low): 0.883 (active)
normalized growth (locus YJL168C, strain set2, active compounds read low): 0.954
